Source: PubChem
Hits are enriched below; roughly 6.7% of the tested compounds scored in any of these assays.
PINK1 modulator = modulators of PINK1 expression | PINK1 immunofluorescence, high-content cytometry, 24 h | hit rate 0.2% among 410,000 | Potency, µM (highest dose often 76.6 µM), for inactives: at the highest dose activation (PINK1 increase), hits mostly activators; active = well fitted activation curve with a large enough effect; inconclusive = small, poorly fitted or top-dose-only effect; cell line not stated here; note: % of control where 0% means no effect; nearly all actives have a fitted effect of over 65% in size
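Compound titrations (5 concentrations, 24 h) on a stable cell line; DMSO and CCCP controls. Endpoint: fixed-cell PINK1 immunofluorescence with mitochondrial, cell and nuclear markers, scanned by microplate cytometer.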
SW480 rerep = induces DNA re-replication in SW480 colon adenocarcinoma cells; SW480 DNA re-replication, Hoechst DNA content imaging, 48 h; Potency, µM (titrated, usually from 46.1 µM), inactives show top-dose re-replication activation, hits mostly activators; hit rate 1.8% among 340,000; note: % of control where 0% means no effect; nearly all actives have a fitted effect of over 55% in size
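Quantitative HTS format with DMSO vehicle controls; 48 hr drug incubation at 37 C, then 40 min Hoechst staining and scanning imager measurement at 405 nm excitation.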
KB-3-1 tox = kills parental KB-3-1 adenocarcinoma cells; KB-3-1 viability, CellTiter-Glo ATP luminescence, 72 h; Potency, µM (top dose mostly 46.1 µM), actives largely listed as cytotoxic; hit rate 1.4% among 400,000; note: % is set by controls: 0 for no effect and ±100 for the full control effect; nearly all actives have a fitted effect of over 60% in size
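Cytotoxicity in the drug-sensitive parental line KB-3-1 was scored as loss of CellTiter-Glo luminescence following 72 h incubation with compound. Values come from curve fitting of normalized concentration-response data.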
KB-V1 cytotox = KB-V1 MDR subline cytotoxicity. KB-V1 MDR cells viability, CellTiter-Glo, 72 h. hit rate 3.4% among 400,000. Potency, µM (doses to about 46.1 µM), usual class: cytotoxic; note: % is set by controls: 0 for no effect and ±100 for the full control effect; nearly all actives have a fitted effect of over 60% in size
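Compound-treated KB-V1 multidrug-resistant cells, 72 h, 37 degrees C; viability by CellTiter-Glo. Fitted qHTS curves give the values.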
MCF10A rereplic = induces DNA re-replication in MCF 10a normal breast cells | MCF 10A DNA re-replication, Hoechst nuclear intensity, 48 h | Potency, µM (series often up to 46.1 µM), without a hit: top-dose activity, positive = re-replication, usual class: activators | hit rate 2.9% among 350,000 | AID 624296; note: % of control where 0% means no effect; nearly all actives have a fitted effect of over 50% in size
An asterisk follows results filed as active; i = inactive; ? = inconclusive; · = no result shown; [ ] = dose if it differs, or a comment. Unless noted, calls come from the whole dose curve; as a rule, active = well fitted curve in the direction sought with a large enough effect; inconclusive = small, poorly fitted or top-dose-only effect, or another doubt; inactive = no such curve, though single readings can be large; an effect the other way counts as inactive or inconclusive. Potency is the fitted concentration of half-maximal effect.

SMILES | PINK1 modulator | SW480 rerep | KB-3-1 tox | KB-V1 cytotox | MCF10A rereplic
c1ccc(Nc2nc(Nc3ccccc3)nc(-n3cccn3)n2)cc1 | 0% | · | ? | i | ·
COc1ccc(-c2c3c(=O)n(C)c(=O)n(C)c3cn2Cc2ccccn2)cc1 | 0%[38.3 µM] | ? | i | i | 18µM*
COc1cc(=O)n2c(c1C(=O)N1CCc3ccccc3C1)CCN(Cc1ccc(CO)o1)CC2 | 0% | · | · | · | ·
CCc1ccc(/C=N\NC(=O)c2ccc(Br)o2)s1 | 3% | 14% | i | 18µM* | 1%
CCCn1c(=N)c(S(=O)(=O)c2ccccc2)cc2c(=O)n3ccccc3nc21 | 13% | 1% | i | i | 18µM*
CCOc1ccc(CCNC(=O)c2cccc(S(=O)(=O)N3CCCCC3)c2)cc1OCC | 0% | 7% | ? | 6.5µM* | ?
COc1ccc(CCN(Cc2cccs2)S(=O)(=O)c2ccc(-n3cnnn3)c(OC)c2)cc1OC | 2%[38.3 µM] | 0% | i | 2.6µM* | -10%
COCCNC(=O)C1(C)CCCN(C(=O)c2ccccc2)C1 (stereo not drawn) | 0% | · | i | i | ·
CCOCC(=O)Nc1c(C(=O)Nc2ccccc2OC)oc2ccccc12 | 17%[38.3 µM] | -5% | i | 1.8µM* | -1%
NC(=O)c1ccc(N=Cc2ccc([N+](=O)[O-])s2)cc1 | -2% | 3.3µM* | ? | ? | 15µM*
CCOC(=O)C1NC(=O)CC1c1ccccc1 (stereo not drawn) | 1% | -2% | i | i | -5%
Oc1ccc(C=NN=Cc2ccco2)c(O)c1 | 22% | -5% | i | ? | 0%
CNC(=O)/C(C#N)=C/c1c(N(Cc2ccccc2)Cc2ccccc2)nc2c(C)cccn2c1=O | 1% | 0% | 16µM* | 23µM* | ?
CCOc1cc(CNc2ccc(CNc3ncn[nH]3)cc2)ccc1OCc1ccccc1 | 3% | -44% | 23µM* | 18µM* | 21%
COc1ccc(/C=C2\CCn3c2nc2ccccc2c3=O)cc1OC | 0% | -3% | i | i | -1%
Cn1cccc1C(C(=O)NC1CCCCC1)N(C(=O)Cc1cccs1)C1CC1 (stereo not drawn) | -1% | -2% | i | 6.5µM* | 3%
Cc1cc2nn(-c3ccc(Cl)cc3)nc2cc1N | 1% | 23µM* | i | i | 21µM*
O=C(Nc1nc(-c2ccccc2)nc2ccccc12)c1ccc(F)cc1 | 6% | ? | i | i | 18µM*
C=CCn1c(SCC(=O)Nc2cc(C)c(Cl)cc2OC)nnc1-c1ccco1 | -4%[38.3 µM] | -12% | i | 2.3µM* | 18%
COc1ccc(/C=C2\SC(=S)N(CCCC(=O)N3CCOCC3)C2=O)cc1OC | 3% | 4% | ? | ? | 5%
COc1ccccc1N1CCN(c2nc(CNC(=O)C3CCOC(C)(C)C3)nc3ccccc23)CC1 (stereo not drawn) | 3% | · | · | · | ·
Cc1nn2c(=O)cc(COC(=O)COc3ccc(F)cc3)nc2s1 | 1% | · | i | ? | ·
Cc1sc2ncnc(N3CCC(C(=O)Nc4nc(-c5cccs5)cs4)CC3)c2c1C | 0% | 12% | ? | 5.2µM* | ?
COc1cccc([C@@H]2Nc3ccc(C(=O)O)cc3[C@@H]3C=CC[C@@H]32)c1OC | 0% | · | · | · | ·
COc1cccc(CN(C(=O)COc2ccc(Cl)c(C)c2)C2CCS(=O)(=O)C2)c1 (stereo not drawn) | 1% | · | i | i | ·
SMILES | PINK1 modulator | SW480 rerep | KB-3-1 tox | KB-V1 cytotox | MCF10A rereplic
Cc1cc(-c2ccc(S(=O)(=O)Nc3cccc(Cl)c3C)cc2)on1 | 9% | · | · | · | ·
Cc1ccc2c(Cl)c(C(=O)NCc3cccnc3)sc2c1 | 26%[38.3 µM] | 1% | i | 15µM* | 11%
CCc1ccc(-n2cccc2/C=C2/C(=N)N3C(=NC2=O)SN=C3S(C)(=O)=O)cc1 | 3% | 0% | i | i | ?
COc1cccc(NC(=O)CN(C)C(=O)C(CCSC)NC(=O)c2ccco2)c1 (stereo not drawn) | -1% | 1% | i | 18µM* | -1%
CC(C)NC(=O)CCSc1nc(-c2ccc3c(c2)OCO3)cc(C(F)(F)F)n1 | 4% | · | i | ? | ·
CCOCCCn1c(C)nc2c(c1=O)c1nc3ccccc3nc1n2CCC1=CCCCC1 | 14% | ? | ? | 18µM* | ?
Clc1ccc(-c2nc3cnccn3c2NC2CCCC2)cc1 | -3% | 23µM* | ? | 6.5µM* | 21µM*
Cc1nc(C(=O)Nc2ccc(Cl)cc2)sc1C1(C)CC(c2cccc([N+](=O)[O-])c2)=NO1 (stereo not drawn) | 0% | 5% | i | i | 13%
Cc1nc2cnc(N(C)C)nc2n(CCC#N)c1=O | -1% | · | · | · | ·
CC(=O)Nc1ccc(N=Cc2c(O)c(C(=O)Nc3ccccc3)cc3ccccc23)cc1 | ? | -5% | i | ? | 3.7µM*
CCCOc1ccccc1/C=C1\SC(N2CCCCC2)=NC1=O | 0% | 9% | 7.3µM* | i | ?
Cc1cccn2c(=O)c3cc(C(=O)N4c5ccccc5CC4C)n(C)c3nc12 (stereo not drawn) | 12% | -2% | ? | ? | 1%
Cc1ccccc1CSc1nnc2[nH]c(=O)cc(C)n12 | 11% | · | · | · | ·
CCC[C@H]1NC(=O)[C@H](C)N(C)C(=O)C(C)(C)C(=O)C(C)NC(=O)[C@H](Cc2ccc(OC)cc2)N(C)C(=O)[C@H](C(C)C)N(C)C(=O)CNC(=O)[C@H](CC(C)C)N(C)C(=O)CNC(=O)[C@H]([C@@H](C)CC)OC(=O)[C@H]1C (stereo partly drawn) | 3% | ? | i | i | 1.5µM*
CCCCn1nc(C(=O)Nc2cc(C(F)(F)F)ccc2N2CCOCC2)ccc1=O | 5% | 3% | i | ? | 15%
COc1ccc(C(CNc2ccc(C(F)(F)F)cn2)N(C)C)cc1OC (stereo not drawn) | -1% | -6% | i | i | 4%
O=C(O)c1ccc(N/N=C/c2ccc(-c3cccc(Cl)c3)o2)cc1 | ? | 21µM* | ? | i | ?
COc1ccc(-c2nnc(C)c3nocc23)cc1 | -1% | ? | i | i | 0%
CS(=O)(=O)N(CC(=O)N/N=C/c1cc2c(cc1Br)OCO2)c1ccccc1Br | 0% | -6% | ? | 18µM* | 1%
O=C(COc1ccccc1[N+](=O)[O-])Nc1ccc(N2CCN(C(=O)c3cccs3)CC2)cc1 | 0% | 1% | i | 9.2µM* | 22%
CCc1ccc2occ(CC(=O)Nc3sc4c(c3C(=O)NCCOC)CCCC4)c2c1 | 1% | · | i | i | ·
CC(C)SC1=NC(C)(C)C=C(/C=C/c2c(Cl)cccc2Cl)N1 | 16% | ? | 15µM* | i | 18µM*
COc1ccc(NC(=S)Nc2cccc([N+](=O)[O-])c2)cc1 | -1% | 0% | i | i | 121%[0.0737 µM]
COc1ccc(NC(=S)N(CCC(C)C)C2CCN(C(C)C)CC2)cc1Cl | 4% | 21µM* | i | i | ?
